From PubChem BioAssay AID2533 (National Center for Advancing Translational Sciences (NCATS), 2010) come the findings set out here.

Where “and” joins values, the source holds several entries; their conditions need not be identical. Identical values can stand only once. Inconclusive results are not listed. Values without a mark were called inactive. Calls of active or inactive are those of the source. Calls follow the shape of the dose curve; as a rule, active = well fitted activation curve with a large enough effect; inconclusive = small, poorly fitted or top-dose-only effect; inactive = flat fitted curve, though single readings scatter.
Potency is read from the fitted curve at half-maximal effect.

Chain of Pyruvate kinase PKM (Homo sapiens) (P14618 whole entry, looked up, canonical isoform): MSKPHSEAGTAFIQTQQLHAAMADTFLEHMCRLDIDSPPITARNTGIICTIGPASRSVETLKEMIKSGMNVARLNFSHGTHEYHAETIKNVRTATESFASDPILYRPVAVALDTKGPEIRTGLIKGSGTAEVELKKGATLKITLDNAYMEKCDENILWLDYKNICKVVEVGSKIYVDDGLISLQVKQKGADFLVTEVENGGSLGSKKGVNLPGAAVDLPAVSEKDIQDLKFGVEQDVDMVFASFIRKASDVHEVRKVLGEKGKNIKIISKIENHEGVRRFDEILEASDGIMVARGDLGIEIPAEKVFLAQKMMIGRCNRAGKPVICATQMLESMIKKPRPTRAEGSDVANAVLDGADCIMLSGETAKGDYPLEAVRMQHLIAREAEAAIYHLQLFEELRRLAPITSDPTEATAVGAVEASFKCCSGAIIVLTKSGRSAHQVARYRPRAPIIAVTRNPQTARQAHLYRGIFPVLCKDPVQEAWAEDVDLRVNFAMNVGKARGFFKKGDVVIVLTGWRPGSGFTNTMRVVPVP

For the assay, the target named is Pyruvate kinase PKM (Homo sapiens) (UniProt P14618). The assay is described as follows: Confirmation Concentration-Response Assay for Activators of Human Muscle isoform 2 Pyruvate Kinase: for Probe SAR. Also: nearly all actives have a fitted effect of over 60% in size. As to activity change, positive = activation: % of control where 0% means no effect. Conditions: purified PKM2, ATP generation, Kinase-Glo luminescence; series mostly up to 57.5 µM; activity change, positive = activation: at the top concentration. From the text:
NIH Chemical Genomics Center [NCGC]
Matthew G. Vander Heiden, M.D., Ph.D. [Harvard Medical School, 77 Avenue Louis Pasteur, Boston, MA 02115]
Human pyruvate kinase muscle 2 (hPK-M2) enzyme was supplied as a highly purified (>95% pure) preparation from Harvard Medical School and assayed for its ability to generate ATP from ADP using phosphoenolpyruvate (PEP) as a substrate. ATP generation was detected in a coupled reaction by luciferase-mediated luminescence, an ATP-dependent process. […] The enzyme was assayed at an intermediate level of activity to screen for both inhibitors and activators.
NCGC Assay Protocol Summary:
Three uL of substrate mix (at r.t.) in assay buffer (50 mM Imidazole pH7.2, 50 mM KCl, 7 mM MgCl2, 0.01% Tween 20, 0.05% BSA) was dispensed into white solid bottom 1,536 well microtiter plates so that the final concentrations of substrates in the assay were 0.1 mM ADP and 0.5 mM PEP. 23 nL of compound were delivered by a pin tool and 1 uL of enzyme mix (final concentration of 0.1 nM) in assay buffer (4 degree Celsius) was added. Plates were incubated at room temperature for 1 hour. Two uL of detection mix (Kinase-Glo, Promega; at 4 degree Celsius protected from light) was added and luminescence read by a ViewLux (Perkin Elmer) at 1 second exposure/plate. Data were normalized to the uninhibited (column 3) and AC100 inhibition (no enzyme in column 2). To monitor activation, the first column contained a titration of the activator, NCGC00031955-03 (16-point 1:2 dilutions in duplicate starting at 57 uM) and the first 16 rows of column 4 contained 57 uM of NCGC00031955-03.
(Kinase-Glo reads ATP consumption through a luciferase reaction.)
As for `O=C1c2ccccc2C(=O)N1C1CCCCC1`, the “activity change, positive = activation” value is 8.3%.

Take `Cc1ccc(NS(=O)(=O)c2ccc(N3CCCC3=O)cc2)cc1C`: the “activity change, positive = activation” value is 18.2%.

For `Cc1ccc(NS(=O)(=O)c2cccc(Cl)c2)cc1C`, the Potency is 16.3 µM (active).

Regarding `N#Cc1ccc(OC2=NS(=O)(=O)c3ccccc32)cc1`, the “activity change, positive = activation” value was 1.36%.

For the molecule `Cc1ccc(NS(=O)(=O)c2ccc3c(c2)n(C)c(=O)n3C)cc1C`, the Potency is 1.46 µM (active).

`O=C1CCc2cc(S(=O)(=O)Nc3ccc(-c4ccccc4)cc3)ccc2N1`: the “activity change, positive = activation” value is 20.6%.

With `Nc1ccccc1OC1=NS(=O)(=O)c2ccccc21`, the “activity change, positive = activation” value is 16.3%.

As for `CCSC1=NS(=O)(=O)c2ccccc21`, the “activity change, positive = activation” value was 8.09%.

As to `O=S1(=O)N=C(Oc2cccc3ccccc23)c2ccccc21`, the “activity change, positive = activation” value was -1.77%.

For the molecule `COc1ccc(O)cc1`, the “activity change, positive = activation” value is 7.63%.

For `Cc1ccc2nc(-c3ccc(C)o3)c(NC3CCCC3)n2c1`, the “activity change, positive = activation” value was 11.9%.

For `O=S1(=O)N=C(Sc2ccc3c(c2)OCCO3)c2ccccc21`, the “activity change, positive = activation” value is -17.2%.

For `Cc1ccc(NS(=O)(=O)c2ccc3c(c2)CCC(=O)N3)cc1`, the Potency was 5.8 µM (active).

`Cc1ccc(NS(=O)(=O)c2ccc3c(c2)CCC(C)(C)O3)cc1C`: the “activity change, positive = activation” value is 30%.

With `COc1cccc(Cn2ncc3c4sc(S(C)=O)cc4n(C)c3c2=O)c1` (stereo not given), the Potency is 0.073 µM (active).

Consider `COc1ccccc1OC1=NS(=O)(=O)c2ccccc21`, for which the “activity change, positive = activation” value was 14.5%.

`O=C1CCc2cc(S(=O)(=O)Nc3cccc(C(F)(F)F)c3)ccc2N1`: the Potency was 13 µM (active).

Take `Cc1cccc(OC2=NS(=O)(=O)c3ccccc32)c1`: the “activity change, positive = activation” value is 14.9%.

`O=C1CCc2cc(S(=O)(=O)Nc3ccc(F)cc3)ccc2N1`: the Potency is 6.51 µM (active).

As to `Nc1cc(S(=O)(=O)N2CCN(S(=O)(=O)c3ccc4c(c3)OCCO4)CC2)ccn1`, the Potency was 3.26 µM (active).

For the molecule `Cc1ccc(NS(=O)(=O)c2ccc3c(c2)CCC(=O)N3)cc1F`, the Potency was 0.517 µM (active).

Consider `O=C1CCc2cc(S(=O)(=O)Nc3cccc4ccccc34)ccc2N1`, for which the Potency was 13 µM (active).

For `COc1cc(F)c(S(=O)(=O)N2CCCN(S(=O)(=O)c3ccc(N)cc3)CC2)c(F)c1`, the Potency was 1.3 µM (active).

As for `Cc1ccccc1OC1=NS(=O)(=O)c2ccccc21`, the “activity change, positive = activation” value was 15.7%.

As to `Cc1ccc(NS(=O)(=O)c2ccc(Cl)cc2)cc1C`, the Potency was 23.1 µM (active).

For `COc1cc(F)c(S(=O)(=O)N2CCN(S(=O)(=O)c3ccc(N)cc3)CC2)c(F)c1`, the Potency was 0.13 µM (active).

On to `Cc1ccc2nc(-c3ccco3)c(Nc3ccccc3)n2c1`, for which the “activity change, positive = activation” value was 8.77%.

Consider `Cn1c2cc(S(C)=O)sc2c2cnn(Cc3cccc(O)c3)c(=O)c21` (stereo not given), for which the Potency is 0.13 µM (active).

On to `O=S1(=O)N=C(OCc2ccccc2)c2ccccc21`, for which the “activity change, positive = activation” value was -0.444%.

As to `O=S1(=O)N=C(Oc2ccc(Cl)cc2)c2ccccc21`, the “activity change, positive = activation” value was 14.4%.

Take `COc1cc(F)c(S(=O)(=O)N2CCCN(S(=O)(=O)c3cccc(N)c3)CC2)c(F)c1`: the Potency is 1.16 µM (active) and 1.46 µM (active).

Regarding `Cc1ccc(OC2=NS(=O)(=O)c3ccccc32)cc1`, the “activity change, positive = activation” value was 13.7%.

As to `Cc1ccc2nc(-c3cccs3)c(Nc3ccccc3)n2c1`, the “activity change, positive = activation” value is 11.6%.

For `O=C1c2ccccc2C(=O)N1c1cncc2ccccc12`, the “activity change, positive = activation” value is 11.1%.

In the case of `O=C1c2ccccc2C(=O)N1c1ccccn1`, the “activity change, positive = activation” value is 10.4%.

Take `O=C1CCc2cc(S(=O)(=O)Nc3cccc(F)c3)ccc2N1`: the Potency is 0.919 µM (active).

For the molecule `Cc1cc(C)n2c(Nc3ccccc3)c(-c3ccc(C)o3)nc2n1`, the Potency is 16.3 µM (active).

As for `CC(=O)Nc1cccc(OC2=NS(=O)(=O)c3ccccc32)c1`, the “activity change, positive = activation” value is 3%.

On to `COc1ccc(Nc2c(-c3ccc(C)o3)nc3ccccn23)cc1`, for which the “activity change, positive = activation” value was 23.2%.

`Cc1ccc(NS(=O)(=O)c2ccc3c(c2)CC(=O)N3C)cc1C`: the Potency is 3.66 µM (active).
